# Laboratory results from PMC7862700, “An all-to-all approach to the identification of sequence-specific readers for epigenetic DNA modifications on cytosine”.
# Experiments:
# Experiment in all cases: DAPPL (digital affinity profiling via proximity ligation, sequencing); 10 mM Tris-HCl pH 7.5, 50 mM NaCl, 1 mM DTT, 4% glycerol, room temperature, 30 min; GST-TFs on glutathione beads, 16-mer random dsDNA library, 0.1% formaldehyde crosslink after washing; high values mean tight binding
# Settings in all cases: protein: recombinant; tags: N-terminal GST; dsDNA, one strand shown
# CRX = CRX (Homo sapiens, UniProt O43186 1-299)
# Sequence of CRX (O43186 whole entry, the tested form may be a part): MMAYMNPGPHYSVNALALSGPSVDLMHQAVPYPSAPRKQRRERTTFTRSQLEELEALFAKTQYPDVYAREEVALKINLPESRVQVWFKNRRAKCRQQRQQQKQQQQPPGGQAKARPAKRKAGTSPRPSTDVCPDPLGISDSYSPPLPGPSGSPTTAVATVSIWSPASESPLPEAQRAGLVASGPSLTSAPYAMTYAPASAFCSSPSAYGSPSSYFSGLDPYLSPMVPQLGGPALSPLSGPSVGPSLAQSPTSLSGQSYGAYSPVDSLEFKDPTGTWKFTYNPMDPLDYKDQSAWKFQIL
# Outline: (§1)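 The binding signal reported is, for every hexamer, its read frequency for a factor over its read frequency for the tag-only sample. Reads came from pools of yeast-expressed, GST-fused human transcription factors on glutathione beads, barcoded with DNA and mixed with that sample, which were incubated with 200 nmole of a random double-stranded 16-mer DNA library in Tris/NaCl/DTT/glycerol buffer at room temperature for 30 min. After washing, the pools were crosslinked with 0.1% formaldehyde, proximity-ligated with BsaI/T4 ligase for 1 h at 37 °C, PCR-amplified and sequenced on an Illumina NextSeq500.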
# ELF5 = target: T1, ELF5 (Homo sapiens, UniProt Q9UKW6-2 1-255)
# T1 sequence: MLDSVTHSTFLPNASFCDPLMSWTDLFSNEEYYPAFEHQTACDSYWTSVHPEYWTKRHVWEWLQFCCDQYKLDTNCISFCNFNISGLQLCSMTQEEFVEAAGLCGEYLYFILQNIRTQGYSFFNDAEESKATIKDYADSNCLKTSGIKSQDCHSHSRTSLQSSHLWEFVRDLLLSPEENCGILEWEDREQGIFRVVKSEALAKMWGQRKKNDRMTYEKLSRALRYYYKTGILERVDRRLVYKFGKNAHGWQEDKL
# Outline: as §1
# ETV3L = target: T2, ETV3L (Homo sapiens, UniProt Q6ZN32 1-361)
# T2 sequence: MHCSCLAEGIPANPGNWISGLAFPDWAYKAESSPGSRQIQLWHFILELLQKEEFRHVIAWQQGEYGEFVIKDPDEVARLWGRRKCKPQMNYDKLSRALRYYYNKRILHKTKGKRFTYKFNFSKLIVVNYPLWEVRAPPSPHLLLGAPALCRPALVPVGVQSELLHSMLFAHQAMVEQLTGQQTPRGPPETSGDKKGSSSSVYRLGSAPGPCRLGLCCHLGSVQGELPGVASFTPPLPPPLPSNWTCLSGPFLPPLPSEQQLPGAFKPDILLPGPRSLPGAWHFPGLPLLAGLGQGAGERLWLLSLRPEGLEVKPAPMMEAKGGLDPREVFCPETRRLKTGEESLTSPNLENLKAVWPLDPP
# Outline: as §1
# ETV1 = ETV1 (Homo sapiens, UniProt P50549 1-477)
# Sequence of ETV1 (P50549 whole entry): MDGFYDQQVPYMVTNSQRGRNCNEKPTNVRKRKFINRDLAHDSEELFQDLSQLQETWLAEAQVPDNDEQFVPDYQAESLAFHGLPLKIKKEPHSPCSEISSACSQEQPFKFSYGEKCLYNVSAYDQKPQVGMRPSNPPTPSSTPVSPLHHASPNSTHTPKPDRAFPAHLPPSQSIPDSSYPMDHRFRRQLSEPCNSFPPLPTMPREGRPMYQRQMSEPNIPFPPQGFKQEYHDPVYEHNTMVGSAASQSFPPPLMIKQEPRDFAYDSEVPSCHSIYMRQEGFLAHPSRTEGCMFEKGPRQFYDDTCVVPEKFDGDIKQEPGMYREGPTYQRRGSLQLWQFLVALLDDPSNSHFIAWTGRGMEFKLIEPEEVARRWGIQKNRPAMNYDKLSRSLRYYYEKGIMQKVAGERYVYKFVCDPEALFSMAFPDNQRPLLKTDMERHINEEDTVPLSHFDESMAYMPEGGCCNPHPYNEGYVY
# Outline: as §1
# ERF = target: T3, ERF (Homo sapiens, UniProt P50548 1-548)
# T3 sequence: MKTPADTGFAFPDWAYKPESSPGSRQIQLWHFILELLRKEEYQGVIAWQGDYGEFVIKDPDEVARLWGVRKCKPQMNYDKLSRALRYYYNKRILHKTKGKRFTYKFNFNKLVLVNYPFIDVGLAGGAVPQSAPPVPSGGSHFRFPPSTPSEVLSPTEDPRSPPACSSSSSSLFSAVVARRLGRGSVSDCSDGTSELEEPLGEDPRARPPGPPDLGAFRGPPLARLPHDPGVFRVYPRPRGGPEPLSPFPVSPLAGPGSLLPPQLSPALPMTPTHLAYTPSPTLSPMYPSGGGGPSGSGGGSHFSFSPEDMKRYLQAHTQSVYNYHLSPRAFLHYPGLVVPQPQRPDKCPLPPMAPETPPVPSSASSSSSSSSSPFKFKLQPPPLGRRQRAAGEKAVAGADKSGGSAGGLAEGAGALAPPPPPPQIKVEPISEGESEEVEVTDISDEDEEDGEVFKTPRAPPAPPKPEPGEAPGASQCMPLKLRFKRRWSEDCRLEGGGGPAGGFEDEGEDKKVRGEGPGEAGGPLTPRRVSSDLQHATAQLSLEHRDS
# Outline: as §1
# ETV7 = target: T4, ETV7 (Homo sapiens, UniProt Q9Y603 1-341)
# T4 sequence: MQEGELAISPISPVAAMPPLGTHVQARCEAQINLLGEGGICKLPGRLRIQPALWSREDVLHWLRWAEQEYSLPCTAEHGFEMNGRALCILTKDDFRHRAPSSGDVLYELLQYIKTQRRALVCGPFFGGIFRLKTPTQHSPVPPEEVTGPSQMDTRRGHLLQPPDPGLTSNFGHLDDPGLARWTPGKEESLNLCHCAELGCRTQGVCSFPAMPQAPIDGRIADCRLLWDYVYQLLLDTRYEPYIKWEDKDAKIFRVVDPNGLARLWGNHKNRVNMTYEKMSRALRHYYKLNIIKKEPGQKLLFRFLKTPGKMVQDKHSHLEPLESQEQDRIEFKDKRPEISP
# Outline: as §1
# GABPA = target: T5, GABPA (Homo sapiens, UniProt Q06546 1-454)
# T5 sequence: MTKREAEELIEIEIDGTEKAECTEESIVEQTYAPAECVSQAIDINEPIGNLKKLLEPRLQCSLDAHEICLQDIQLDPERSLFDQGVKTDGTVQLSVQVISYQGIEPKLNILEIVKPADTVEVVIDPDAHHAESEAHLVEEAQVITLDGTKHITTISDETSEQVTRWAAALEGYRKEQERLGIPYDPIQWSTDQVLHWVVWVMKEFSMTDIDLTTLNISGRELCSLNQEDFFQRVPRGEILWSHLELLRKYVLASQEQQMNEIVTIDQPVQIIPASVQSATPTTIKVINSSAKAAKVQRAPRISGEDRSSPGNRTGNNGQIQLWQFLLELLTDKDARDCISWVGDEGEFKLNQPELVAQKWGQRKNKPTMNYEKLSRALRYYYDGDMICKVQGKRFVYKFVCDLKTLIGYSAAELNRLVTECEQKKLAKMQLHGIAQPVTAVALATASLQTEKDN
# Outline: as §1
# SPDEF = target: T6, SPDEF (Homo sapiens, UniProt O95238 1-335)
# T6 sequence: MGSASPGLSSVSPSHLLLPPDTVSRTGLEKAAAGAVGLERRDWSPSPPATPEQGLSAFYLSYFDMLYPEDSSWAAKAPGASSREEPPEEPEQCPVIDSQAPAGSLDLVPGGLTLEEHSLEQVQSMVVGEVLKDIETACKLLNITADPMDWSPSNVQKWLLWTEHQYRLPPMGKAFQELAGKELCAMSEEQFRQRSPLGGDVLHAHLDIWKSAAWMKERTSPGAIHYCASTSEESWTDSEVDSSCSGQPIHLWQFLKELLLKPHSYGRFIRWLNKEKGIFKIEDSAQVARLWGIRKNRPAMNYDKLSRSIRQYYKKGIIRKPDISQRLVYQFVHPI
# Outline: as §1
# SPIB = SPIB (Homo sapiens, UniProt Q01892 1-262)
# Sequence of SPIB (Q01892 whole entry): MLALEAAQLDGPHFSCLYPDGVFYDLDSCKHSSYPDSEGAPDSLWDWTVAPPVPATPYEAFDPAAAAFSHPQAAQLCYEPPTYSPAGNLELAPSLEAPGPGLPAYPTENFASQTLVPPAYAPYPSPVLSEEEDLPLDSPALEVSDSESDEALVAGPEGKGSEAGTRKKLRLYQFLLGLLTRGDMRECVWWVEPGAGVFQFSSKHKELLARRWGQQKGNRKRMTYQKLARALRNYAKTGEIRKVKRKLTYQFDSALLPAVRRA
# Outline: as §1
# ELK3 = target: T7, ELK3 (Homo sapiens, UniProt P41970 1-407)
# T7 sequence: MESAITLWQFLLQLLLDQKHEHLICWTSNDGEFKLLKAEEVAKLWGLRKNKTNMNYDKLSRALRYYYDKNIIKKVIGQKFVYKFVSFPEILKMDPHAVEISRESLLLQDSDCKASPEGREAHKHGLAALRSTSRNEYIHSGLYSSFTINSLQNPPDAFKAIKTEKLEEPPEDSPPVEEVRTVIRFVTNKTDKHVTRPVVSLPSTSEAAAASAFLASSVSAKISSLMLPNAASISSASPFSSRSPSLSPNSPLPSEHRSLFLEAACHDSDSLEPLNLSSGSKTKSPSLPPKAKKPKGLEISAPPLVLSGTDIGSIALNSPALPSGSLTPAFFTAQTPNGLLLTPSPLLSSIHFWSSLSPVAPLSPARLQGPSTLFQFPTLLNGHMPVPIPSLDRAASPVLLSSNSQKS
# Outline: as §1
sequence,measurement,setting,value
GGGGAT,binding signal,CRX,"1.21 fold enrichment (6-mer frequency, TF over GST control)"
TAAGGA,binding signal,CRX,"1.22 fold enrichment (6-mer frequency, TF over GST control)"
same,binding signal,ELF5,"1.32 fold enrichment (6-mer frequency, TF over GST control)"
GTATAG,binding signal,ETV3L,"1 fold enrichment (6-mer frequency, TF over GST control)"
GTCTGT,binding signal,ETV1,"1.01 fold enrichment (6-mer frequency, TF over GST control)"
GACGAT,binding signal,ERF,"1.02 fold enrichment (6-mer frequency, TF over GST control)"
same,binding signal,ETV7,"1 fold enrichment (6-mer frequency, TF over GST control)"
GACAAA,binding signal,ERF,"1.06 fold enrichment (6-mer frequency, TF over GST control)"
same,binding signal,ETV7,"1.1 fold enrichment (6-mer frequency, TF over GST control)"
TCGCCA,binding signal,GABPA,"1 fold enrichment (6-mer frequency, TF over GST control)"
same,binding signal,ETV3L,"1.01 fold enrichment (6-mer frequency, TF over GST control)"
GACCCT,binding signal,ERF,"1.05 fold enrichment (6-mer frequency, TF over GST control)"
GACACC,binding signal,ETV3L,"1.01 fold enrichment (6-mer frequency, TF over GST control)"
CGCCGT,binding signal,GABPA,"1.01 fold enrichment (6-mer frequency, TF over GST control)"
GGGTCT,binding signal,SPDEF,"1.01 fold enrichment (6-mer frequency, TF over GST control)"
CAGTTT,binding signal,SPIB,"1.03 fold enrichment (6-mer frequency, TF over GST control)"
same,binding signal,ELK3,"1.04 fold enrichment (6-mer frequency, TF over GST control)"
same,binding signal,ERF,"1.01 fold enrichment (6-mer frequency, TF over GST control)"
GGTGCT,binding signal,ETV1,"1.08 fold enrichment (6-mer frequency, TF over GST control)"
